# Compound activity (PubChem BioAssay)
# TIM10 inh: growth inhibitors of isogenic TIM10 control yeast, primary screen, counter-screen for tim10-1 yeast inhibitor project, luminescence, uHTS | actives 1.4% (n = 330,000) | S. cerevisiae TIM10 strain growth, BacTiter-Glo luminescence, 24 h | inhibition, % at 10 µM;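 active means inhibition of 40% or more at the single tested concentration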;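 further: wild-type TIM10 isogenic control strain grown at permissive 25 °C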
# tim23-1 inh: growth inhibitors of tim23-1 mutant yeast, primary screen, luminescence, uHTS; AID 463212, 2010; actives 1.3% (n = 330,000); S. cerevisiae tim23-1 growth, BacTiter-Glo luminescence, 24 h; inhibition, % at 20 µM;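 active means growth inhibition of the mutant yeast at or above 50%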;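 further: temperature-sensitive mutant grown at 25 °C; plate controls were DMSO-treated mutant yeast for no effect and medium wells lacking yeast for full effect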
# NALP1 inh: NALP1 inflammasome inhibitors in reconstituted yeast, colorimetric, S. cerevisiae, triplicate retest; actives 0.61% (n = 280,000); inhibition, % at 10 µM; S. cerevisiae NALP1/ASC/caspase-1 growth, X-gal OD620, 72 h; in the data active means inhibition mostly above about 24%, no sharp cut-off; inactive means mostly below about 32%
# NALP3 yeast inh: NALP3 inflammasome inhibitors in reconstituted yeast, primary screen, luminescence, uHTS | Yeast reconstituted NLRP3/ASC/caspase-1, beta-gal luminescence, 24 h | inhibition, % at 10 µM | actives 0.39% (n = 330,000) | AID 2825, 2010;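 active means inhibition of 50% or more; inactive means inhibition below 50%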;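 further: plate controls were induced DMSO wells for no effect and uninduced yeast grown without galactose for full effect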
# tim10-1 inh: growth inhibitors of tim10-1 mutant yeast, primary screen, luminescence, uHTS; S. cerevisiae tim10-1 ts strain growth, BacTiter-Glo, 24 h; inhibition, % at 20 µM; actives 2.2% (n = 330,000); AID 463190, 2010;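 active means inhibition of at least 40%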;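 further: mutant grown at 25 °C; 0% = DMSO wells with yeast and 100% = wells holding no yeast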
# tim10-1 conf: growth inhibitors of tim10-1 mutant yeast, confirmation, single concentration, luminescence, S. cerevisiae | shares compounds with tim10-1 inh | inhibition, % at 20 µM | S. cerevisiae tim10-1 ts strain growth, BacTiter-Glo, 24 h | actives 56% (n = 7,400) | AID 463213, 2010;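 active means inhibition of yeast growth at or above a set limit in either of two repeat tests at 20 µM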;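 further: tim10-1 mutant grown at permissive 25 °C to find synthetic lethal compounds; 0% = DMSO yeast wells and 100% = medium wells without yeast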
# TIM10 conf: growth inhibitors of wild-type TIM10 yeast, confirmation, counter-screen for tim10-1 synthetic lethality project, single concentration, luminescence, S. cerevisiae; shares compounds with TIM10 inh; actives 63% (n = 4,600); AID 463215, 2010; inhibition, % at 10 µM; S. cerevisiae tim10 strain growth, BacTiter-Glo luminescence, 24 h;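 active means inhibition of yeast growth at or above a set limit in either of two replicates at 10 µM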;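 further: this counterscreen used the strain with wild-type TIM10; 0% = yeast with DMSO and 100% = medium wells lacking yeast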
# tim23-1 confirm: tim23-1 mutant yeast growth inhibitors, confirmation, luminescence, single concentration. S. cerevisiae tim23-1 growth, BacTiter-Glo luminescence, 24 h. actives 83% (n = 4,400). inhibition, % at 20 µM. shares compounds with tim23-1 inh;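 active means inhibition above about 39% in either of two replicate wells at 20 µM, limit read from the data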;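 further: temperature-sensitive tim23-1 mutant grown at 25 °C; 0% = DMSO wells with yeast and 100% = medium wells without yeast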
# * hit, by the source's call; . = no result shown. Only some compounds are listed: those with a hit (about 4% of all), similar ones and a draw of the others.
SMILES,TIM10 inh,tim23-1 inh,NALP1 inh,NALP3 yeast inh,tim10-1 inh,tim10-1 conf,TIM10 conf,tim23-1 confirm
Nc1cccc(-c2nc3ccccc3s2)c1,4,35,5,26,26,.,.,.
O=C(NCCCc1ccccc1)c1cccc(Br)c1,16,27,.,3,9,.,.,.
CCCCOC(=O)Sc1nc2ccccc2o1,64*,74*,9,22,49*,49*,43*,44*
O=C(NC(=S)N1CCN(c2nc(-c3ccccc3)cs2)CC1)c1cncc(Br)c1,22,14,-3,13,17,.,.,.
COc1cccc(CNC(=O)COC(=O)c2nc(Cl)c(Cl)c(Cl)c2Cl)c1,37,60*,.,-10,56*,46*,.,57*
COc1ccc(N2CCCC2)c(NC(=O)c2ccc([N+](=O)[O-])o2)c1,71*,68*,5,11,62*,51*,80*,43*
COC(=O)c1ccccc1NC(=O)Nc1cccc(C)n1,-1,10,0,-1,1,.,.,.
CC(=O)NC(C)c1cc(Cl)c2cccnc2c1O (stereo not given),21,53*,.,32,41*,21,.,38
CCC(=O)/C=C1/Sc2ccc(OC)cc2N1CCO,-1,9,15,5,1,.,.,.
O=C(Nc1ccc(NC(=O)c2cccs2)cc1Cl)c1ccco1,19,34,19,38,-11,.,.,.
Cc1cccc(CS(=O)(=O)c2ncc(Cl)c(C(=O)Nc3c(C)cccc3C)n2)c1,9,56*,-4,7,46*,-55,.,21
Cc1ccc(-n2ncc3c2CCCC3NC(=O)c2csnn2)cc1C (stereo not given),26,52*,-4,24,59*,41*,.,43*
CCCCn1c(N)c(N(Cc2ccccc2OC)C(=O)C(C)C)c(=O)[nH]c1=O,11,8,21,18,-7,.,.,.
O=C(CS(=O)c1ccc(C(F)(F)F)cc1[N+](=O)[O-])Oc1ccc(Cl)cc1 (stereo not given),55*,70*,-4,-13,47*,47*,36*,67*
CCOc1ccc(S(=O)(=O)NCCC(=O)N(CC)CC(=O)Nc2c(F)cccc2F)cc1,-1,-26,.,5,-16,.,.,.
Clc1ccc(-n2nnnc2CN2CCOCC2)cc1Cl,-14,5,-6,-1,20,.,.,.
O=C(c1cc2c(=O)n3ccccc3nc2s1)N1CCN(Cc2ccccc2)CC1,11,17,2,27,14,.,.,.
O=C1c2ccccc2C(=O)c2c(Nc3ccc(CCO)cc3)ccc(O)c21,34,57*,33,25,59*,37*,.,51*
N#C/C(=C\c1cc(Cl)cc(Cl)c1O)C(=O)NC1CCCCC1,38,54*,-11,6,49*,29,.,58*
N/C(Cc1cccs1)=N\OC(=O)COc1ccc(Br)cc1Cl,38,68*,2,28,58*,59*,.,87*
COc1cccc(C(=O)Oc2c(CN3CCOCC3)cc(Cl)c3cccnc23)c1,44*,51*,14,37,43*,34*,25,48*
O=C(COC(=O)C12CC3CC(CC(Br)(C3)C1)C2)N1CCOCC1,5,-7,-2,10,-4,.,.,.
Cc1cc(C)c2c(N)c(S(=O)c3ccc(C(C)(C)C)cc3)sc2n1 (stereo not given),35,60*,15,8,63*,44*,.,62*
COc1cc2c(cc1NC(=O)C(c1ccccc1)c1ccccc1)CCCC2,12,16,9,13,9,.,.,.
Cn1c(SCc2ccc(C#N)cc2)nnc1-c1ccncc1,-12,-10,-1,11,-14,.,.,.
SMILES,TIM10 inh,tim23-1 inh,NALP1 inh,NALP3 yeast inh,tim10-1 inh,tim10-1 conf,TIM10 conf,tim23-1 confirm
CC1CCCCC1NC(=O)/C(C#N)=C/c1ccc(OCC(N)=O)cc1 (stereo not given),45*,55*,20,16,48*,33*,16,50*
N/C(=N\OC(=O)N1c2ccccc2Sc2ccccc21)c1ccccc1,84*,66*,44,38,61*,48*,85*,50*
N/C(=N\OC(=O)CCc1ccccc1)c1ccccc1Cl,47*,56*,4,6,64*,60*,42*,48*
O=C(c1ccccc1)c1ccc2cc(O)ccc2c1,26,59*,8,12,48*,35*,.,53*
CCOC(=O)c1nnc(-c2cccs2)nc1NC(C)C,23,55*,24*,22,47*,42*,.,44*
Cn1nccc1C(=O)N1CCCC(N2CCN(Cc3ccc4c(c3)OCO4)CC2)C1 (stereo not given),-2,-9,-10,9,-6,.,.,.
Cc1cc(C)c2sc(N(CCCN(C)C)C(=O)c3ccc(S(=O)(=O)N4CCc5ccccc5C4)cc3)nc2c1,3,1,.,14,3,.,.,.
CCCC(C)NC(=O)CN(Cc1ccco1)S(=O)(=O)c1ccccc1 (stereo not given),16,29,.,2,22,.,.,.
O=C(NC(Cc1ccccc1)C(=O)O)c1cccnc1Cl (stereo not given),-3,0,-8,9,-4,.,.,.
Cc1cccc(CS(=O)(=O)c2nnc([C@H](Cc3ccccc3)NC(=O)OC(C)(C)C)o2)c1,54*,55*,-7,18,69*,51*,52*,61*
O=C(COc1cccc(NC(=O)c2ccco2)c1)c1ccc(F)cc1,47*,55*,-27,22,42*,32*,48*,71*
COc1cc(-c2nc3ccccc3s2)ccc1O,49*,52*,11,26,50*,53*,48*,55*
CCN1C(=O)C(=O)N(CC(=O)NC(C)CCc2ccccc2)C1=O (stereo not given),9,-1,.,17,9,.,.,.
CC1=C(C(=O)OCc2ccccc2)C(c2cccc(F)c2)NC(=O)N1 (stereo not given),1,14,20,10,8,.,.,.
